Screens from PubChem.
Shown are actives, neighbours in structure and some others; about 2.7% of the full set was active somewhere.
HIV Env fusion = blocks HIV Env-driven cell-cell fusion; inhibition, % at 12.3 µM; HeLa-JRFL Env/CEM21 cell fusion, luciferase; AID 651610; 360,000 compounds, 1.1% hits;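 active = mean replicate inhibition score of at least 50 and every replicate individually at or above 50; inconclusive = only one of the two criteria met; inactive = mean below 50 and not all replicates reaching 50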
EWS-Fli inh = inhibitors of EWS/Fli oncoprotein transcriptional activity; inhibition, % at 12.6 µM; A673 NR0B1-luciferase reporter, viability-normalised; AID 651661; 350,000 compounds, 0.67% hits;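 active = mean inhibition of at least 50% after viability correction, with every replicate also passing that limit; inconclusive = mean reaches 50% but only one of two replicates passes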;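 also: firefly luciferase signal divided by Alamar Blue viability fluorescence both relative to DMSO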
CFTR F508del cor = correctors of CFTR F508del function in bronchial epithelial cells. CFBE cells, YFP halide quenching; stimulated with forskolin plus potentiator P3; % fluorescence drop versus neutral controls. activity (quench increase), % at 7.58 µM. 350,000 compounds, 0.36% hits;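 active = mean added fluorescence quench of at least 8% versus neutral control, with both replicates also reaching 8%; inconclusive = only one of the mean or replicate conditions met; inactive = mean below 8% and not both replicates reaching 8%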;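 also: cells transiently co-express mutant CFTR-F508del with the halide-sensitive YFP; corrector assay measuring rescue of mutant channel to the surface after 24 h compound exposure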
GSIS activator = primary screen for activators of insulin secretion dependent on glucose, INS-1E cells, GLuc reporter luminescence; INS-1E GLuc reporter insulin secretion, 2-3 h; activation, % at 16.6 µM; 370,000 compounds, 0.61% hits;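 active = lowest replicate activation of at least 40%, so every replicate reaches that level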
PGC1a acetyl inh = lowers PGC1a acetylation signal in U2OS cells; AlphaScreen anti-acetyl-lysine; with virally co-expressed GCN5 acetyltransferase; inhibition, % at 15.6 µM; 350,000 compounds, 0.17% hits;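 active = every replicate shows inhibition of at least 40%; inconclusive = mean inhibition at least 40% but some replicate below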
PAX8 reporter = PAX8 transcriptional activity inhibition; 360,000 compounds, 1.2% hits; RMG-I TPO-luciferase reporter, SteadyGlo, 24 h; AID 652154; inhibition, % at 12.6 µM;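 active = mean replicate inhibition at least 60% with every replicate also reaching 60%; inconclusive = only one of the two criteria is met; inactive = mean below 60% and not all replicates reaching 60%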;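 also: luciferase light reporting Pax8 driven TPO promoter activity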
Hits are given with their value; – = inactive; ? = inconclusive; · = no result given; ! = not confirmed by another sample; [ ] = dose if it differs, or a comment.

SMILES	HIV Env fusion	EWS-Fli inh	CFTR F508del cor	GSIS activator	PGC1a acetyl inh	PAX8 reporter
Cc1nn2cc(-c3cccc(Cl)c3)cnc2c1Cl	–	–	–	–	–	–
COc1cc(OC)c2c(-c3cccc(-c4ccc(C#N)cc4)c3)cc(=O)oc2c1	–	56.1	–	–	–	–
COc1cccc(-n2c([S-])c(C(=O)Nc3ccc(S(=O)(=O)N4CCOCC4)cc3)[n+]3cc(C(N)=O)ccc23)c1	–	–	–	45	–	–
C[C@H](CO)N1C[C@H](C)[C@H](CN(C)C(=O)C2CC2)OCc2ccccc2-c2c(n(C)c3ccccc23)C1=O	60[16.7 µM]	–	–	–	–	–
COc1cc(-c2cc(OC)c(O)c(OC)c2)cc(OC)c1O	78	–	–	–	–	·
COc1ccc(S(=O)(=O)N(C)C[C@@H]2OCCCC[C@@H](C)Oc3ccc(NC(=O)NC4CCCCC4)cc3C(=O)N([C@H](C)CO)C[C@H]2C)cc1	–	–	–	–	–	–
COc1cc(CC(=O)O)ccc1OCc1ccccc1	–	–	–	–	–	–
COc1ccc(OC)c(C2=Nn3c(nnc3-c3cc(OC)c(OC)c(OC)c3)SC2)c1	–	·	·	–	–	·
O=C(Nc1cccc(F)c1)N1C[C@@H]2N[C@H](C1)C2c1ccc(-c2ccccc2F)cc1 (stereo not given in full)	·	–	–	–	–	–
COc1ccc2c(c1)-c1c(ssc1=S)C(C)(C)N2	62	·	·	·	–	·
Cn1c(=O)oc2cc(S(=O)(=O)NCc3ccncc3)ccc21	100.1	·	·	·	–	·
N#C[C@H]1[C@H](c2ccccc2C2=CCCCC2)[C@H](CO)N1S(=O)(=O)c1cccc(F)c1	·	–	–	–	–	·
COC(=O)N(C)C[C@H]1OCc2ccccc2-c2c(n(C)c3ccccc23)C(=O)N([C@@H](C)CO)C[C@@H]1C	·	–	–	–	–	·
C[C@@H]1CN([C@H](C)CO)C(=O)c2cc(C3=CCCCC3)cnc2O[C@H]1CN(C)C(=O)C1CCOCC1	–	–	–	–	–	–
COc1cc2ccc(CC(=O)O)cc2cc1OC	–	–	–	77	·	–
CCC(=O)N1C[C@H](C)[C@H](OC)CN(C)C(=O)c2cc(NC(=O)c3ccccc3)ccc2OC[C@@H]1C	·	–	–	–	–	·
Cc1ccc(S(=O)(=O)N(C)C[C@H]2Oc3ncc(Br)cc3C(=O)N([C@@H](C)CO)C[C@H]2C)cc1	–	–	–	–	–	–
CO[C@H](C(=O)N(C)C[C@@H]1OCc2ccccc2-c2c(n(C)c3ccccc23)C(=O)N([C@@H](C)CO)C[C@@H]1C)c1ccccc1	–	–	–	–	–	–
Cc1cccc(N2CCN(C(=O)c3c(-c4ccccc4)noc3C)CC2)c1C	·	–	15.4	–	–	·
COC(=O)C1=C(C)N(Cc2ccccc2)C(=NCCc2ccccn2)N[C@H]1c1cccc(C(F)(F)F)c1	80.0	–	–	–	–	–
C[C@@H]1CCCCO[C@H](CN(C)C(=O)Nc2ccc(C(F)(F)F)cc2)[C@@H](C)CN([C@@H](C)CO)C(=O)c2cc(NS(=O)(=O)c3ccc(Cl)cc3)ccc2O1	?	–	–	–	–	92.3
C/C=C/c1ccc(C2[C@@H]3CN(C(=O)Nc4ccc(C(F)(F)F)cc4)C[C@H]2N3)cc1 (stereo not given in full)	·	?	–	190!	–	–
O=C(Cc1ccc(NC(=O)C2CCCN(C(=O)c3ccccc3)C2)cc1)Nc1cccc(C(=O)N2CCCCC2)c1 (stereo not given)	–	–	–	79.4	·	–
Cc1ccc(C2=NN=C(NC(=O)CSc3nc(C)cc(C)n3)SC2)cc1	–	?	·	·	·	76
CC(=O)Nc1ccc(NC(=O)C2CCCN2C(=O)Nc2cccc(F)c2)cc1 (stereo not given)	–	–	–	–	·	–
SMILES	HIV Env fusion	EWS-Fli inh	CFTR F508del cor	GSIS activator	PGC1a acetyl inh	PAX8 reporter
COc1ccc(C(=O)c2cnc3ccccc3c2-c2ccccc2)cc1	91	·	·	·	–	·
COc1ccc(C#Cc2ccc3c(c2)[C@]2(C(=O)N3)[C@H](c3ccccc3OCCO)N3[C@H](c4ccccc4)[C@H](c4ccccc4)OC(=O)[C@H]3[C@@H]2C(=O)NC[C@H](O)c2ccccc2)cc1	–	–	–	·	–	89
O=C(C[n+]1cc(-c2ccc(Cl)cc2)n2c1CCCCC2)c1ccccc1	–	–	–	–	·	93
CC(=O)N1[C@@H](CO)[C@@H](c2ccccc2)C12CN(C(=O)c1ccc3c(c1)OCO3)C2	·	–	–	–	–	·
CCS(=O)(=O)N1CC2(CN(Cc3ccccc3F)[C@H](CO)c3[nH]c4cc(OC)ccc4c32)C1	·	–	–	–	–	·
CCCCC(=O)N(C)c1c(CC)nc2c(OCc3ccc(C(F)(F)F)cc3)cccn12	–	–	–	53	–	–
C[C@@H]1CN([C@@H](C)CO)C(=O)c2cc(NS(=O)(=O)c3ccc(Cl)cc3)ccc2O[C@@H]1CN(C)Cc1ccc(Cl)c(Cl)c1	–	–	–	–	–	–
CCCCCCCSc1nnc(-c2ccccc2N)c(=O)[nH]1	–	56	–	–	–	–
O=C(NCCCc1nc2ccccc2[nH]1)c1ccco1	84	–	–	–	·	·
COc1cccc(S(=O)(=O)N2CCCCN3[C@@H](CO)[C@H](c4ccc(C#CC(C)C)cc4)[C@@H]3C2)c1	·	–	–	–	–	65.4
COc1ccc(/C=N/NC(=O)CCC(=O)Nc2ccccc2)cc1OC	–	–	–	–	·	–
Fc1ccc(C(c2nnnn2Cc2ccccc2)N2CCSCC2)cc1 (stereo not given)	·	–	–	–	–	·
CCc1cccc2c(C(=O)CN3C(=O)NC4(CCCCCC4)C3=O)c[nH]c12	·	–	–	–	–	82
COc1ccc(C#Cc2ccc3c(c2)[C@]2(C(=O)N3)[C@H](C(N)=O)[C@H]3C(=O)O[C@H](c4ccccc4)[C@H](c4ccccc4)N3[C@@H]2c2ccc(O)cc2)cc1	–	–	–	·	–	·
C[C@H](C(=O)N(C)C[C@@H]1OCc2ccccc2-c2ccccc2C(=O)N([C@@H](C)CO)C[C@H]1C)c1ccccc1	59[16.7 µM]	–	–	–	–	–
CC1(C(=O)Nc2ccc3c(c2)OCCO3)CCN1Cc1csc2ccccc12 (stereo not given)	–	–	–	–	–	–
COc1cccc(C(=O)Nc2ccc3c(c2)C(=O)N(C)C[C@H](OC)[C@H](C)CN(CC2CC2)[C@H](C)CO3)c1	·	–	–	–	–	–
COc1ccc(CCNc2ncnc3sccc23)cc1OC	–	–	–	–	·	76.9
Cc1noc(C)c1S(=O)(=O)Nc1ccc2c(c1)C(=O)N([C@@H](C)CO)C[C@@H](C)[C@H](CN(C)C(=O)Nc1ccc(C(F)(F)F)cc1)OCCCC[C@@H](C)O2	–	–	–	–	–	66
CCC(=O)N(C)C[C@H]1Oc2cc(C#CCC3CCCC3)ccc2S(=O)(=O)N([C@@H](C)CO)C[C@@H]1C	–	?	–	–	–	–
